According to PubChem BioAssay (EPA / NIEHS):
Activity calls are given as the source filed them. How the source made its calls: active means hit-call score of the fitted dose curve at least 0.9, where 1 is the maximum; inactive means score below 0.9.

Assay: ATG_M_61_CIS: Attagene CIS-FACTORIAL HepG2 Assay for M61 Transcription Factor (Internal Marker) (AID 2282937)
Conditions: HepG2 Attagene CIS-FACTORIAL M61 internal marker reporter; actives raise or lower the signal
Procedure: ATG_CIS is a cell-based, multiplexed-readout assay that uses HepG2, a human liver cell line, with measurements taken at 24 hours after chemical dosing in a 24-well plate.ATG_M_61_CIS is one of 52 assay component(s) measured or calculated from the ATG_CIS assay. It is designed to make measurements of mRNA induction, a form of inducible reporter, as detected with fluorescence intensity signals by Reverse transcription polymerase chain reaction (RT-PCR) and Capillary electrophoresis technology.Data from the assay component ATG_M_61_CIS was analyzed into 1 assay endpoint. This assay endpoint, ATG_M_61_CIS, was analyzed with bidirectional fitting relative to DMSO as the negative control and baseline of activity. Using a type of inducible reporter, measures of mRNA for gain or loss-of-signal activity can be used to understand the background control at the transcription factor-level as they relate to the gene . Furthermore, this assay endpoint can be referred to as a secondary readout, because this assay has produced multiple assay endpoints where this one serves a background control function. To generalize the intended target to other relatable targets, this assay endpoint is annotated to the background measurement intended target family, where the subfamily is internal marker.
Human liver HepG2 cells are transiently transfected with multiple reporter transcription units (MRTUs) in 6-well plates using FuGene 6 reagent (Roche; 3 ml FuGene/1 mg DNA). The MRTU constructs are regulated by a cis-regulating element (promoter). […] A major difference between the CIS and TRANS system is that in CIS activities of endogenous TFs are measured, whereas the TRANS assay evaluates changes in activities of exogenous, chimeric NR-Gal4 proteins. […] At the end of 24 hour incubation, total RNA was isolated using TriZol reagent (Invitrogen). The isolated RNA is then reverse-transcribed using oligo(dT) primer and Mo-MLV reverse transcriptase (Invitrogen) with DNAse I (Ambion) treatment for 30 min. The one-tenth of the produced cDNA was amplified by PCR using Taq DNA polymerase (Invitrogen) and two reporter sequence-specific primers. The PCR products were fluorescently labeled by primer extension with 6-arboxyfluorescein (6-FAM) 5'-labeled reporter sequence-specific primer (2 min at 95 C, 20 s at 68 C and 10 min at 72 C) and these products were digested with 5U of HpaI (New England Biolabs) for 2h at 37 C. The fragments were purified using Qiaquick PCR columns (Qiagen), analyzed on an ABI 3130xL genetic analyzer (Applied Biosystems) with peak positions identified by using a set of X-rhodamine (ROX)-labeled MapMarker1000 molecular weight standards (BioVentures). The raw capillary electrophoresis data was processed using Attagraph software (Attagene).

Compound | outcome
CCCCCc1cc(O)cc(O)c1 | inactive
CCc1cc(C)cc(CC)c1-c1c(OC(=O)C(C)(C)C)n2n(c1=O)CCOCC2 | inactive
CCOP(=O)(OCC)OCC | inactive
O=C(NCNC(=O)NC1C(=O)NC(=O)N1CO)NC1C(=O)NC(=O)N1CO (stereo not given) | inactive
C[C@]12CC[C@H]3[C@@H](CC[C@@]45O[C@@H]4C(O)=C(C#N)C[C@]35C)[C@@H]1CC[C@@H]2O | inactive
c1ccc2c(c1)CCCC2 | inactive
CCCCOP(=O)(O)OCCCC | inactive
O=C(O)CCl | inactive
CN(C)CCC#N | inactive
Nc1ccccc1C(=O)Oc1ccc2ccccc2c1 | inactive
C=C(Cl)CCl | inactive
ClCCCCCCCl | inactive
CC(C)COP(=O)(OCC(C)C)OCC(C)C | inactive
O=C(CCN1CC1)OCC(CO)(COC(=O)CCN1CC1)COC(=O)CCN1CC1 | inactive
O=S(=O)(O)O | inactive
CC(C)(c1cc(Cl)c(O)c(Cl)c1)c1cc(Cl)c(O)c(Cl)c1 | inactive
CCCC=NO | inactive
COc1ccc(CO)cc1 | inactive
c1cc(OCC2CO2)ccc1Cc1ccc(OCC2CO2)cc1 (stereo not given) | inactive
C=C(Cl)Cl | inactive

Compound | outcome
C[N+](C)=CCl | inactive
CCOP(O)OCC | inactive
N#CCCCCC#N | inactive
CC[N+](=O)[O-] | inactive
CCN(CC)C(=S)S | inactive
c1ccc(P(c2ccccc2)c2ccccc2)cc1 | inactive
CC(C)CCCCCCCOC(=O)c1ccccc1C(=O)OCCCCCCCC(C)C | inactive
CC(C)(C)C(O)C(Oc1ccc(-c2ccccc2)cc1)n1cncn1 (stereo not given) | inactive
C=CCN(CC=C)C(=O)C(Cl)Cl | inactive
Cc1cc(C)c(C2=C(OC(=O)CC(C)(C)C)C3(CCCC3)OC2=O)c(C)c1 | inactive
c1ccc(Nc2ccc3ccccc3c2)cc1 | inactive
CCOP(=O)(OCC)Oc1ccc([N+](=O)[O-])cc1 | inactive
COC(C)(C)CCC[C@H](C)C/C=C/C(C)=C/C(=O)OC(C)C | inactive
O=c1[nH]c(Cl)c(Cl)cc1Cl | inactive
Cc1ncc(C[n+]2csc(CCO)c2C)c(N)n1 | inactive
CCCOC(=O)c1ccccc1C(=O)OCCC | inactive
CC(C)CCCCCCCOP(=O)(Oc1ccccc1)Oc1ccccc1 | inactive
CCc1cccc(C)c1N(C(=O)CCl)[C@@H](C)COC | inactive
CCC(=O)c1ccc(Cl)cc1 | inactive
[CH3][Sn]([Cl])([Cl])[Cl] | inactive
